Drawing on PubChem BioAssay AID1851 (National Center for Advancing Translational Sciences (NCATS), 2009), this text covers AC50 and activity, negative = inhibition for 108 molecules.

The AC50 is the concentration at which the activity in the assay is half-maximal.

In all, about 16,000 compounds went through this assay and about 2,600 (16%) were called active. Not shown: some 20% with an inconclusive outcome. Not all results are given here. A number with no mark means an inactive call. Calls come from the whole dose curve; as a rule, active = well fitted curve in the direction sought with a large enough effect; inconclusive = small, poorly fitted or top-dose-only effect, or effect the other way; inactive = no such curve, though single readings can be large or run the other way.
% is set by controls: 0 for no effect and ±100 for the full control effect.

Cytochrome P450 2D6 (Homo sapiens), sequence (P10635 whole entry, looked up): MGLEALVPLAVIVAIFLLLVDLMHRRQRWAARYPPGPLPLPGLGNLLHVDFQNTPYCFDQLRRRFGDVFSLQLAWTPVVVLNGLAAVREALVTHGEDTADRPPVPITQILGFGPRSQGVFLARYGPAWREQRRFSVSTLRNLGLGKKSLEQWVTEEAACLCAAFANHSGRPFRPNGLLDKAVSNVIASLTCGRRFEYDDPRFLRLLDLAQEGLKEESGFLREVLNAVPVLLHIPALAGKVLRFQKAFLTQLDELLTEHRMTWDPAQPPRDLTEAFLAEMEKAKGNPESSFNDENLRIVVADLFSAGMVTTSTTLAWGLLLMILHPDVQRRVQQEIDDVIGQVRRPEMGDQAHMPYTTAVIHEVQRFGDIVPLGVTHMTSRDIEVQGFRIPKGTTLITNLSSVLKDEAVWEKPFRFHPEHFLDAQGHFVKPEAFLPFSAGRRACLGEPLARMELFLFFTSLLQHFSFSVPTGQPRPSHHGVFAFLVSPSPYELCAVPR

This assay addresses Cytochrome P450 2D6 (Homo sapiens) (UniProt P10635). Description: Cytochrome panel assay with activity outcomes. Conditions: recombinant CYP, pro-luciferin dealkylation, luminescence, p450-cyp2d6; series mostly up to 57.1 µM.
Take `Cn1c(=O)c2[nH]c(C3CCCC3)nc2n(C)c1=O`: the AC50 entry is “inactive”. On the same count and under the same terms, under `Cc1ccc(C(=O)NC2CCCCCC2)cc1N1CCCC1=O` stands “inactive”; under `Oc1[nH]c2ccccc2c1N=Nc1ccc(C(F)(F)F)cn1`, “inactive”. Still for that read-out and setting: the value for `CCOc1ccc(-c2c[n+](=O)c3c(n2[O-])CCCC3)c(OCC)c1` was “inactive”.

For `Cc1ncc(COP(=O)(O)O)c(C)c1O`, the activity, negative = inhibition is 11.2% [at 11.4 µM]. As for `Brc1ccccc1OCCOCCOc1cccc2cccnc12`, the AC50 result was “inactive”. The same measure, in the same setting: the value for `COc1cc(C2C(=O)N(C3CCCC3)CC(=O)N2Cc2ccco2)ccc1OC(C)C` (stereo not drawn) was “inactive”. Same read-out and setting: under `CC1(C)c2ssc(=S)c2-c2ccccc2N1C(=O)CSC1=NCCS1` stands “inactive”; under `COc1ccccc1CNc1ccnc(-c2ccccc2OC)n1`, 1.58 µM (active); under `COc1ccc(CNc2ccnc(-c3ccccc3CN(C)C)n2)c(OC)c1`, 1 µM (active).

For `O=C1c2ccccc2C(=O)c2c(NC3CCCCC3)ccc(Nc3ccc(S(=O)(=O)O)cc3)c21`, the activity, negative = inhibition is -10.8% [at 11.4 µM]. As for `CCN1C(=O)c2cccc3c(NC(=O)c4cccc(N5C(=O)CCC5=O)c4)ccc1c23`, the AC50 result was “inactive”.

Regarding `COc1ccc(NC(=O)CSC2=NC(=O)CC(C)=N2)cc1`, the AC50 result is “inactive”. On to `Cc1noc(C)c1COc1cccc(C(=O)OCC(=O)N2CC(=O)Nc3ccccc32)c1`, for which the AC50 result was “inactive”. Same read-out and setting: the value for `Oc1ccc(-c2[nH]ncc2-c2ccc(Cl)cc2)c(O)c1` was 8.91 µM (active); that for `O=C(c1ccco1)N1CCC2(CC1)CN(c1cccc(-c3ccccc3)c1)C2` was “inactive”; that for `CCC(CC)C(=O)Nc1ccc(C)c(O)c1` was 17.8 µM (active).

In the case of `O=C(NC1CCCCC1)c1ccc(COCC(F)(F)F)o1`, the AC50 entry was “inactive”. On the same count and under the same terms, under `CC(C)CC(=O)Nc1ccccc1-c1nnn(CC(=O)N2CCc3ccccc3C2)n1` stands “inactive”; under `COc1c(/C=N/Nc2nc(N3CCCCC3)nc(N3CCCCC3)n2)cccc1[N+](=O)[O-]`, “inactive”; under `c1ccc(Nc2ncnc3ccc(-c4cccnc4)cc23)cc1`, “inactive”. Same read-out and setting: the value for `CC1=NN(c2ccccc2)C(=O)C1C(=O)c1ccc(Cl)cc1` (stereo not drawn) was “inactive”. The same measure, in the same setting: under `C[C@H]1CC(C)(C)C[C@@](OCCN2CCCCC2)(c2ccccc2)C1` stands 0.631 µM (active); under `O=C(Nc1cccc(OC(=O)c2ccco2)c1)c1ccco1`, “inactive”.

In the case of `c1ccc2cc(C3=NCCN3)ncc2c1`, the AC50 result is “inactive”. `COc1cccc(-c2cncnc2NC2CCNCC2)c1`: the AC50 result was “inactive”. The same measure, in the same setting: the value for `CCc1c(C(=O)O)[nH]c2ccc(Br)cc12` was “inactive”; that for `O=C(Nc1ccc2c(c1)OCCO2)c1cc2sccc2n1Cc1ccccc1` was 7.94 µM (active); that for `c1ccc(Nc2ncncc2-c2ccc3c(c2)OCO3)cc1` was 12.6 µM (active). The same measure, in the same setting: under `CC(=O)Nc1ccc(C(=O)NNC(=O)CCc2ccccc2)cc1` stands “inactive”.

Regarding `O=C1C[C@H]2C(=O)[C@@H]1[C@@H](C(=O)O)[C@H]2C(=O)O`, the activity, negative = inhibition is 11.5% [at 11.4 µM]. `N#CCCn1c(=O)c(-c2ccc(Cl)cc2)nc2cnc(N3CCOCC3)nc21`: the AC50 result was “inactive”. Same read-out and setting: under `CC(C)(C)NC[C@H](O)c1cc(O)cc(O)c1` stands “inactive”; under `CCCOc1ccc(C2C(=O)N(C3CCCCC3)CC(=O)N2C2CC2)cc1OC` (stereo not drawn), “inactive”. `COc1ccccc1-c1c(C)oc2c(CN3CCN(CCO)CC3)c(O)ccc2c1=O`: the AC50 result is “inactive”.

As for `CSc1nsc(SCc2ccc(Cl)cc2)n1`, the AC50 result was “inactive”. Consider `C[C@@H]1CN2[C@H](c3ccc(Br)cc3)[C@H](C)CC[C@H]2C(=O)O1`, for which the activity, negative = inhibition is -10.6% [at 11.4 µM]. As to `Cc1ccc(S(=O)(=O)Oc2cc(S(=O)(=O)O)cc3cc(S(=O)(=O)O)cc(N)c23)cc1`, the activity, negative = inhibition was 8.03% [at 11.4 µM]. With `C[C@@](N)(C(=O)O)c1ccc(P(=O)(O)O)cc1`, the AC50 result is “inactive”. Consider `CCCCSc1nc(C)cc(C)c1S(=O)(=O)c1ccccc1C`, for which the AC50 result was “inactive”.

Take `c1ccc(CN(CC2=NCCN2)c2ccccc2)cc1`: the half-maximal activity concentration (AC50) is 2.51 µM (active). For the molecule `O=C(CC1(O)CCCCC1)OC1CCCC1`, the activity, negative = inhibition is -5.94% [at 11.4 µM].

In the case of `NC[C@](O)(CS(=O)(=O)O)c1ccc(Cl)cc1`, the AC50 result was “inactive”. The same measure, in the same setting: the value for `O=C(c1ccc(S(=O)(=O)N2CCCCCC2)cc1)N1CCC(CN2C(=O)c3cccc4cccc(c34)C2=O)CC1` was “inactive”; that for `Cc1cc(N)ccc1NC(=O)c1ccccc1` was “inactive”. The same measure, in the same setting: under `CC(C)c1ccc(N2C(=O)CC(Sc3nc4ccccc4o3)C2=O)cc1` (stereo not drawn) stands “inactive”.

For the molecule `O=C(NCCCN1CCCC1=O)c1ccc(CNS(=O)(=O)c2ccc(F)cc2)cc1`, the AC50 entry was “inactive”.

Turning to `O=C(OC1CCN(c2ncc(C(F)(F)F)cc2Cl)CC1)c1cccc(C(F)(F)F)c1`, the AC50 entry was “inactive”. For `CC(C)Cn1c(-c2ccc(Cl)cc2)cnc1SCC(=O)N1CCOCC1`, the AC50 entry is “inactive”. Same read-out and setting: under `COc1ccc(-c2ccc(N)[n+](CCCC(=O)O)n2)cc1` stands “inactive”; under `COc1ccc(CCN2CC34C=CC(O3)C(C(=O)NCc3ccccc3)C4C2=O)cc1OC` (stereo not drawn), “inactive”.

`C[C@@H](C(=O)NCc1cccc2ccccc12)[C@H]1C[C@]1(C)[C@H](NC(=O)OCc1ccccc1)c1ccccc1`: the AC50 result is “inactive”. Regarding `O=c1c(-c2ccccc2)nc2cnc(Oc3cccc(Cl)c3)nc2n1C1CC1`, the AC50 entry is “inactive”. Same read-out and setting: under `CN(C)Cc1ccccc1-c1cc(NCc2cccs2)ncn1` stands 2 µM (active). As for `NC(N)=N/N=C\c1ccc(O)c(C(=O)O)c1`, the activity, negative = inhibition was 13.4% [at 11.4 µM]. `CN[C@H]1[C@@H](O[C@@H]2[C@H](O[C@@H]3[C@@H](O)[C@@H](O)[C@@H](N=C(N)N)[C@@H](O)[C@@H]3N=C(N)N)O[C@H](C)[C@@]2(O)C=O)O[C@@H](CO)[C@@H](O)[C@H]1O`: the AC50 result is “inactive”. Same read-out and setting: the value for `O=C(CSc1ccccc1)Nc1ccc(NC(=O)c2ccco2)cc1` was “inactive”; that for `CNC(=S)Nc1ccc(Nc2ccccc2)cc1` was “inactive”; that for `O=C(O)c1cc2cc(Cl)ccc2oc1=O` was “inactive”. For `Cc1ccc(C(=O)O)cc1N1C(=O)c2cccc3cc(Br)cc(c23)C1=O`, the AC50 entry is “inactive”. Same read-out and setting: the value for `CCS(=O)(=O)c1ccc(O)c(NC(=O)Nc2ccccc2)c1` was 4.47 µM (active); that for `COc1ccc(Oc2ncc3nc(C)c(=O)n(-c4ccc(OC)cc4)c3n2)cc1` was “inactive”.

Consider `OCCn1cnc2c(SCc3ccccc3)ncnc21`, for which the activity, negative = inhibition was -0.741% [at 11.4 µM].

In the case of `CCCN[C@@H](C)C(=O)Nc1ccccc1C`, the AC50 entry is “inactive”. The same measure, in the same setting: the value for `CCCOc1ccc(OCCNC2CCCC2)cc1` was 1.26 µM (active); that for `COc1ccc(NC(=O)CN2c3cccc4cccc(c34)S2(=O)=O)cc1` was “inactive”. Still for that read-out and setting: the value for `C[C@@H]1CCN=C(N)S1` was “inactive”; that for `Cc1cc(C)c2nc(-c3ccccn3)cc(C(=O)Nc3ccc(S(=O)(=O)Nc4cc(C)on4)cc3)c2c1` was “inactive”. The same measure, in the same setting: the value for `Cc1ccc(N=Nc2c(N)n(-c3ccccc3)[nH]c2=O)cc1` was “inactive”; that for `O=C(O)[C@H]1CCCNC1` was “inactive”; that for `CC(C)CC(=O)O/N=C1\C(=O)N(c2ccccc2)c2ccccc21` was “inactive”. Take `CCN(CC)S(=O)(=O)c1cc(C(=O)OC)ccc1Cl`: the AC50 result is “inactive”. On the same count and under the same terms, the value for `CC(=O)c1c(O)c(C)c(-c2ccccc2)n(-c2ccccc2)c1=O` was “inactive”. Still for that read-out and setting: under `COCCn1c(=O)c(-c2cc(F)cc(F)c2)nc2cnc(N3CCNCC3)nc21` stands “inactive”; under `N[C@@H](CO)C(=O)NNCc1ccc(O)c(O)c1O`, “inactive”. As to `COc1ccc(-c2nc3cnc(N4CCN(C)CC4)nc3n(Cc3ccc(F)cc3)c2=O)cc1`, the AC50 entry is “inactive”. As for `O=C(O)NCC1CCCCC1` (tested in a mixture with another compound), the AC50 was 3.98 µM (active). Same read-out and setting: under `COc1ccccc1CNc1nc(-c2cccc(C#N)c2)nc2ccccc12` stands 10 µM (active); under `CC(=O)c1cn(CC(=O)Nc2c(C)cccc2C)c2ccccc12`, 7.94 µM (active). Regarding `O=C(c1ccc([N+](=O)[O-])cc1)n1nc(-c2ccccc2)nc1NCc1ccccc1`, the AC50 result is “inactive”.

On to `CC1=C/C(=C(/c2ccc(O)c(C)c2)c2ccccc2C(=O)O)C=CC1=O`, for which the AC50 is 1.58 µM (active). As for `Cc1cccc(C(=O)NN(C)c2nc(-c3ccccc3)nnc2C(F)(F)F)c1`, the AC50 entry is “inactive”. For `Cc1ccc(OCCNC(=O)c2cncc(Br)c2)cc1C`, the AC50 entry is “inactive”. As to `COC(=O)N1CCC[C@@]2(CCN(C(=O)Nc3cccc(F)c3)C2)C1`, the AC50 is 10 µM (active). Turning to `Cc1c(C)n(C(=O)CN2CCC(C)CC2)c2ccccc12`, the AC50 was 3.16 µM (active). On the same count and under the same terms, the value for `C=CCn1c(Cc2ccc(OC)cc2)nnc1SCC(=O)c1cccc([N+](=O)[O-])c1` was “inactive”; that for `O=C(NC(C(=O)c1ccccc1)n1cnccc1=O)c1ccccc1` (stereo not drawn) was “inactive”; that for `COc1ccc(-c2cc(CNC(C)=O)on2)cc1` was “inactive”. Same read-out and setting: the value for `CCc1ccccc1NC(=O)c1ccc(F)c(S(=O)(=O)N2CCC(C(N)=O)CC2)c1` was “inactive”. Same read-out and setting: the value for `COc1cc(C=O)ccc1OCCCOc1ccccc1C(=O)O` was “inactive”. `Nc1ncnc2c1cnn2-c1ccccc1`: the AC50 result is “inactive”. Take `C/C(CCN1CCc2nc(-c3ccccc3)c(-c3ccccc3)cc2C1)=N\O[C@@H](C)CN1CCCCc2nc(C)c(C)cc21`: the activity, negative = inhibition was -4.1% [at 11.4 µM]. `COc1ccccc1-c1cc(N(C)Cc2ccco2)ncn1`: the AC50 was 12.6 µM (active). Same read-out and setting: the value for `CN(C)CCCNC(=O)c1cc2c3ccccc3n(C)c2s1` was “inactive”; that for `Cn1cccc1C(=O)N1CCC2(CC1)CCN(C(c1ccccc1)c1ccccc1)CC2` was “inactive”; that for `CC(=O)Nc1c(I)c(C(=O)N[C@H]2[C@@H](O)[C@H](O)[C@H](CO)O[C@@H]2O)c(I)c(N(C)C(C)=O)c1I` was “inactive”. On to `O=C(O)[C@@H]1[C@@H](C(=O)Nc2ccccc2)[C@@H]2C=C[C@@H]1O2`, for which the activity, negative = inhibition was 2.5% [at 11.4 µM].

Regarding `C=C(C)COc1ccc2c(c1)CCC1C2CC[C@]2(C)C(=O)/C(=N/O)CC12` (stereo partly drawn), the activity, negative = inhibition is 14.1% [at 11.4 µM]. Turning to `Cc1cc(NC(=S)Nc2ccccc2)ccc1Br`, the half-maximal activity concentration (AC50) was 2 µM (active).

With `COc1ccc(C2=NOC(C(=O)Nc3ccc(C(C)=O)cc3)C2)cc1OC` (stereo not drawn), the AC50 result is “inactive”.

With `COCCCNC(=O)c1c(NC(=O)c2cccs2)sc2c1CCCC2`, the AC50 result was “inactive”. On the same count and under the same terms, the value for `CS(=O)(=O)Nc1cccc(-c2ccc3ncnc(NCc4cccs4)c3c2)c1` was 20 µM (active). For `Fc1ccc2c(c1)C(c1ccncc1)=NNC(c1ccc(Cl)cc1)=N2`, the AC50 was 0.398 µM (active). As to `COC(=O)c1ccc2ccn(CC(=O)NC3CCCCC3)c2c1`, the AC50 entry was “inactive”.

On to `CN(C)c1ccc(-c2cc(N(C)Cc3ccco3)ncn2)cc1`, for which the AC50 is 7.94 µM (active).

Regarding `CC(CO)(CO)Nc1ncnc2ccccc12`, the activity, negative = inhibition was -4.58% [at 11.4 µM].

Turning to `COc1ccccc1NC(=S)NC(=O)c1ccc(-c2ccc(Cl)cc2)o1`, the AC50 result was “inactive”. The same measure, in the same setting: under `FC(F)(F)c1cnc(/C=C/Nc2ccccc2Cl)c(Cl)c1` stands “inactive”.
